Where “and” joins values, the source holds several entries; their conditions need not be identical. Identical values can stand only once. The campaign covered roughly 420,000 compounds. About 64,000 (15%) were called active. About 27% were inconclusive and are not listed. The call rests on the fitted dose curve; in most records, active means well fitted inhibition curve with a large enough effect; inconclusive means small, poorly fitted or top-dose-only effect; inactive means flat fitted curve, though single readings scatter. Not all results are given here.
test: qHTS for Inhibitors of human tyrosyl-DNA phosphodiesterase 1 (TDP1): qHTS in cells in absence of CPT; conditions: DT40 Tdp1-/- hTDP1 cells, no CPT, ATP luminescence, 48 h; activity change, negative = growth inhibition: at 46.2 µM (top of the series); further: nearly all actives have a fitted effect of over 55% in size
Outline: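 Seeded 400 DT40-hTDP1 cells/well (vehicle DMSO, no 20 nM CPT); pinned compounds; ≥48 hr at 37 °C; CellTiter-Glo luminescence as viability measure.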
On the % scale 0 is the no-effect control and ±100 the full control effect; potency means the concentration at half of the fitted maximal effect.

| SMILES | activity change, negative = growth inhibition | Potency |
| --- | --- | --- |
| Cc1cc(C)n(CC(=O)Nc2ccc([N+](=O)[O-])cc2)n1 | -1.22% (inactive) | – |
| COc1ccc(C)cc1Nc1nc(-c2c(C)[nH]c3ccccc23)cs1 | -22.6% (inactive) | – |
| O=C(NC1CCN(Cc2ccccc2)CC1)c1c(F)cccc1F | – | inactive |
| O=C(CCN1C(=O)/C(=C/c2cccs2)SC1=S)NNC(=O)c1cccc(O)c1 | -11.1% (inactive) | – |
| Cc1ccc2c(c1)c1c(c(=O)n(-c3ccccc3)c(=O)n1CC(=O)c1ccc(Cl)cc1)n2C | -11.5% (inactive) | – |
| CCOc1ccc(/C=C(/NC(=O)c2ccccc2)C(=O)NCCC(=O)O)cc1 | -1.02% (inactive) | – |
| CCOc1ccccc1C1CC(c2ccc(Cl)cc2)Nc2nc(N)nn21 (stereo unspecified) | – | 16.4 µM (active) |
| O=C(Nc1nc2ccc([N+](=O)[O-])cc2s1)c1ccc(S(=O)(=O)N2CCCc3ccccc32)cc1 | – | 4.11 µM (active) |
| O=C(COC(=O)c1ncc(Cl)c(Cl)c1Cl)NNC(=O)c1ccccc1 | -13.8% (inactive) | – |
| CCOc1ccc(N(CC(=O)NCC2CCCO2)S(=O)(=O)c2ccc(C)cc2)cc1 (stereo unspecified) | -29.9% (inactive) | – |
| Cc1nn(C)cc1CNC(=O)Nc1ccc(Cl)cc1 | -7.86% (inactive) | – |
| Cc1ccc(Oc2ccc3c(c2)C(=O)N(c2cccc4cccnc24)C3=O)cc1 | -7.81% (inactive) | – |
| O=C(CCN1C(=O)c2ccccc2C1=O)C1=NN[C@@H]2C(=O)N(c3ccc(F)cc3)C(=O)[C@H]12 | 0.514% (inactive) | – |
| O=C(COC(=O)/C=C/c1ccc2c(c1)OCO2)NC1CCS(=O)(=O)C1 (stereo unspecified) | 14.5% (inactive) | – |
| O=C(CCCl)Nc1ccc(S(=O)(=O)NCc2ccco2)cc1 | -4.87% (inactive) | – |
| Cc1ccccc1NC(=O)N1CCCC1C(=O)NCc1ccccc1 (stereo unspecified) | 22.4% (inactive) | – |
| CCc1ccc(NC(=O)C(=O)N/N=C(\C)CC(=O)NCCOC)cc1 | -7.62% (inactive) | – |
| CCOC(=O)c1cnn(Cc2ccccc2Cl)c1N | -12.2% (inactive) | – |
| COc1ccc(C2/C(=C(/O)c3ccccc3)C(=O)C(=O)N2c2ncccn2)cc1OC (stereo unspecified) | 16.9% (inactive) | – |
| CN(Cc1ccc(CNC[C@H]2O[C@@H](n3cnc4c(N)ncnc43)[C@H](O)[C@@H]2O)o1)S(C)(=O)=O | -13.6% (inactive) | – |
| CCN(CC)S(=O)(=O)c1ccc(N(C)CCc2ccc(OC)c(OC)c2)nc1 | – | 20.6 µM (active) |
| CCC(=O)Nc1sc(C(=O)N2CCCCC2)c(C)c1C#N | 3.68% (inactive) | – |

| SMILES | activity change, negative = growth inhibition | Potency |
| --- | --- | --- |
| CCCCc1nc2ccc(F)cc2cc1C | 0.145% (inactive) | – |
| CC(=O)Nc1ccc(CN2CCC(Oc3ccc(C(=O)N4CCCC4)cc3)CC2)cc1 | -2.76% (inactive) | – |
| Nc1ccc(Cl)c(S(=O)(=O)Nc2ccccc2Cl)c1 | -16.2% (inactive) | – |
| Cn1cc([N+](=O)[O-])c(C(=O)Nc2cnn(Cc3ccc(F)cc3)c2)n1 | -11.5% (inactive) | – |
| CCc1ccccc1NC1c2ccccc2C(=O)N1c1cccnc1 (stereo unspecified) | -10.4% (inactive) | – |
| COc1ccccc1NC(=O)CN1C(=O)c2ccccc2Sc2ccc(C(=O)N3CCCC3)cc21 | -29.9% (inactive) | – |
| O=C(CSc1nnc(-c2ccccc2O)o1)NC1CCCCC1 | -1.77% (inactive) | – |
| Cc1ccc2c(c1)N(CC(=O)N1CCCC(C)C1)C(=O)CO2 (stereo unspecified) | -15.8% (inactive) | – |
| COc1ccc(OC)c(NC(=O)/C=C/c2ccc(C)o2)c1 | -22.9% (inactive) | – |
| Cc1nnsc1S(=O)(=O)Cc1ccccc1Cl | 1.81% (inactive) | – |
| CCCCN1C(N)=NC[C@@H]1CC1CCCCC1 | – | 16.4 µM (active) |
| CCN(CC(=O)NCc1ccc(F)cc1)S(=O)(=O)c1ccc(Cl)s1 | -10.1% (inactive) | – |
| CCCCCC(=O)Nc1ccc(-c2cn3cccnc3n2)cc1 | -3.49% (inactive) | – |
| CCOC(=O)Cc1cccc(-c2cc(CCCCCCc3ccc(O[C@H]4O[C@H](COC(C)=O)[C@@H](OC(C)=O)[C@H](OC(C)=O)[C@@H]4OC(C)=O)c(-c4cccc(CC(=O)OCC)c4)c3)ccc2O[C@H]2O[C@H](COC(C)=O)[C@@H](OC(C)=O)[C@H](OC(C)=O)[C@@H]2OC(C)=O)c1 | -2.24% (inactive) | – |
| COc1ccc(Nc2nc(NCc3ccco3)nc(N/N=C/c3ccccc3Cl)n2)cc1 | – | 23.1 µM (active) |
| CC(C)CNC(=O)C1(C)CCCN1C(=O)CSc1ccccc1 (stereo unspecified) | -14.1% (inactive) | – |
| O=C(COc1ccccc1F)OCc1cc(=O)n2nc(C3CCCCC3)sc2n1 | 5.26% (inactive) | – |
| COc1cc(OC)cc(C(=O)NCCc2csc3nc(-c4ccccc4F)nn23)c1 | -21.9% (inactive) | – |
| Cc1cc(C)cc(C(=O)NC2C(=O)N3C(C(=O)O)=C(CSc4nnc(C)s4)CSC23)c1 (stereo unspecified) | 7.63% (inactive) | – |
| C=CCc1ccc(OCC(O)CN2CCN(Cc3ccccc3)CC2)c(OC)c1 (stereo unspecified) | -1.24% (inactive) | – |
| O=C(NNC(=O)c1ccccc1O)c1ccccc1O | – | 2.91 µM (active) |
| O=C1CN(C(=O)c2ccccc2F)C(c2ccc(F)cc2)c2cc(F)ccc2N1 (stereo unspecified) | -11.5% (inactive) | – |

| SMILES | activity change, negative = growth inhibition | Potency |
| --- | --- | --- |
| CN1CCN(C(=O)N2c3ccccc3CCc3ccccc32)CC1 | -30% (inactive) | – |
| CC1CCN(C(=O)Cn2c(=O)n(-c3ccc(Cl)cc3)c(=O)c3c4c(sc32)CCC4)CC1 | -14.1% (inactive) | – |
| CC(=O)NC(CC(=O)Nc1ccc(S(=O)(=O)N2CCOCC2)cc1)c1ccccc1 (stereo unspecified) | -0.105% (inactive) | – |
| O=S(=O)(c1ccccc1)N(CC(O)CN1CCCCC1)c1ccccc1 (stereo unspecified) | -22.7% (inactive) | – |
| CN(C)C(=O)CCc1ccc2c3c([nH]c2c1)[C@]1(CCc2ccccc2)[C@@H](C(=O)N2CCCCC2)C[C@H](CC(=O)NCCC2=CCCCC2)C(=O)N1CC3 | – | 9.2 µM (active) |
| O=C(CSc1nnc(-c2ccccc2)o1)N1CCOCC1 | -12.2% (inactive) | – |
| CCc1nnc(NC(=O)CSc2nc3ccccc3c(=O)n2CCCOC)s1 | -14.5% (inactive) | – |
| Nc1c(C(=O)OCC(=O)Nc2ccc(OC(F)F)cc2)[nH]c(=O)[nH]c1=O | 2.04% (inactive) | – |
| O=C(O)CSCC(=O)Nc1cccc(C(F)(F)F)c1 | 1.22% (inactive) | – |
| Cc1cc(C(=O)N2CCCC2(C)C(=O)O)c(C)o1 (stereo unspecified) | -1.92% (inactive) | – |
| O=C(Cn1c(=S)nc2ccccn21)N1CCc2ccccc2C1 | -9.89% (inactive) | – |
| C=C(C)Cn1c(N2CCCC2)nc2c1c(=O)[nH]c(=O)n2C | -7.42% (inactive) | – |
| COc1ccccc1-n1nnnc1SCC(=O)NC(=O)Cc1ccccc1 | 9.83% (inactive) | – |
| COC(=O)[C@@]12C[C@@H](CC(=O)N3CCCCC3)C(=O)N(Cc3ccc4c(c3)OCO4)C1=CCC(C)(C)C2 | – | 20.6 µM (active) |
| CC(C)COc1ccc(C(=O)NNC(=O)CCC(=O)c2cccs2)cc1 | – | inactive |
| Cc1cc(C)cc(OCc2nnc(SCC(=O)OC3CCCCC3)o2)c1 | -0.322% (inactive) | – |
| CCCC1CC(C)(C(=O)Cn2[nH]c(=O)ccc2=O)OC1=O (stereo unspecified) | -8.19% (inactive) | – |
| O=C(/C=C/c1c(F)cccc1Cl)Nc1nn[nH]n1 | 1.45% (inactive) | – |
| Cc1ccc(S(=O)(=O)N2CCN(c3ncnc4ccccc34)CC2)cc1 | – | 820 nM (active) and 1.26 µM (active) |
| CCC(CO)Oc1cc(NC(=O)c2ccc(Cl)cc2)c2ncn(C(C)C)c2c1 (stereo unspecified) | -23.1% (inactive) | – |
| CC(C)(C)OC(=O)N1CCC(c2c(C(=O)N3CCN(c4cccc(Cl)c4)CC3)cnn2-c2cccc(Cl)c2)CC1 | – | 9.2 µM (active) |
| CCCNC(=O)C1CCN(c2nc3ccc(C)cc3[nH]2)CC1 | -6.49% (inactive) | – |

| SMILES | activity change, negative = growth inhibition | Potency |
| --- | --- | --- |
| CN(CC(=O)NC1CCCCC1)S(=O)(=O)c1ccc(Br)s1 | -32.5% (inactive) | – |
| COc1ccc2oc(=O)c(C(=O)N3CCCC3)cc2c1 | 10.7% (inactive) | – |
| CC(NC(=O)c1cccc(S(=O)(=O)N2CCc3ccccc3C2)c1)c1ccco1 (stereo unspecified) | -22.5% (inactive) | – |
| CCN1C(=O)[C@@H]2[C@@H](c3ccc(-c4ccccc4)cc3)N3CCCC[C@@]3(C(=O)OC)[C@@H]2C1=O | – | 16.4 µM (active) |
| O=C(COC(=O)c1cc[n+]([O-])cc1)Nc1ccc(Cl)c(C(F)(F)F)c1 | -20.8% (inactive) | – |
| Cn1c(NC(=O)c2ccc3c(c2)OCO3)cc(=O)n(C)c1=O | -6.92% (inactive) | – |
| N#CCC(=O)N/N=C/c1cn(Cc2ccc3ccccc3c2)c2ccccc12 | – | 14.6 µM (active) |
| Cn1c2ccccc2c(=O)c2c(=O)n(Cc3ccco3)c(COc3ccccc3)nc21 | – | 14.6 µM (active) |
| CCc1ccccc1NC(=S)N(CCN1CCCCCC1)Cc1ccco1 | -1.1% (inactive) | – |
| Cc1cccc(C)c1OC(=O)CSc1nnc(-c2ccccc2)o1 | -24% (inactive) | – |
| CCCc1cc(C(=O)Nc2ccc(C(=O)OC)cc2)cs1 | 6.02% (inactive) | – |
| O=C(Nc1ccc(Br)cn1)c1ccc([N+](=O)[O-])cc1Cl | -27.6% (inactive) | – |
| O=C(NC(=O)c1ccccc1N1CCCCC1)Nc1ccc(Br)cc1 | -2.29% (inactive) | – |
| Cn1c(=O)c2c(nc(CN3CCOCC3)n2Cc2ccccc2)n(C)c1=O | -21.3% (inactive) | – |
| COc1cc2c(cc1OC)C(c1ccccc1Br)NC(=O)C2 (stereo unspecified) | 7.95% (inactive) | – |
| Oc1ccccc1CN1CCN(C(c2ccccc2)c2ccccc2)CC1 | – | 16.4 µM (active) |
| COc1ccc(C(=O)NCCCN2CCOCC2)cc1Br | 6.89% (inactive) | – |
| O=C(NCc1ccc(Cl)cc1)C1CCN(S(=O)(=O)c2cccs2)CC1 | – | 23.1 µM (active) |
| Cc1noc(C)c1COc1ccccc1C(=O)N(C)CC(=O)Nc1cccc(F)c1 | -19.2% (inactive) | – |
| NS(=O)(=O)c1ccc(CCNC(=O)Nc2ccc(Cl)cc2)cc1 | -22.3% (inactive) | – |
| N[C@@H](Cc1ccccc1)C(=O)N1CCOCC1 | 14.3% (inactive) | – |
| C=CCC(NC(=O)Cc1ccccc1)C(=O)NCCC (stereo unspecified) | -4.55% (inactive) | – |

| SMILES | activity change, negative = growth inhibition | Potency |
| --- | --- | --- |
| Cc1ccc(S(=O)(=O)N(C)CC(=O)NC2CCCC2)cc1 | -2.7% (inactive) | – |
| Cc1ccc(/C=C/C(=O)O)cc1S(=O)(=O)N1CCC(Cc2ccccc2)CC1 | 4.06% (inactive) | – |
| CC1CCN(C(=O)/C(=C\c2ccccc2)NC(=O)c2ccccc2)CC1 | -22.2% (inactive) | – |
| O=C1CC(c2ccc(F)cc2F)c2cc3c(cc2N1)OCO3 (stereo unspecified) | -22.4% (inactive) | – |
| CC1CCN(C(=O)/C(=C\c2ccccc2F)NC(=O)c2ccccc2)CC1 | -22.6% (inactive) | – |
| c1ccc(C2=Nc3cccc4cccc(c34)N2)cc1 | – | 11.6 µM (active) |
| Cc1ccc(S(=O)(=O)N(C)CC(=O)OCC(=O)N2CC(=O)Nc3ccccc32)cc1 | -9.32% (inactive) | – |
| Brc1cccc(-c2nnn3c2nc(NC2CCCCC2)c2ccccc23)c1 | -26.7% (inactive) | – |
| CC1CCN(C(=O)Cn2nnnc2CN2CCOCC2)CC1 | 6.65% (inactive) | – |
| O=C(Nc1c2c(nn1-c1ccccc1)CS(=O)(=O)C2)C1CCCC1 | -18.2% (inactive) | – |
| Cn1nnnc1SCC(=O)N1CCN(Cc2ccccc2)CC1 | -18.7% (inactive) | – |
| Cc1c(NC(=O)COC(=O)/C=C/c2cccc(F)c2)c(=O)n(-c2ccccc2)n1C | -19.5% (inactive) | – |
| CC(C)(O)C(=O)NN(C(=O)c1ccccc1)c1cccc(Br)c1 | 4.16% (inactive) | – |
| CCOC(=O)N1CCc2c(sc3c2C(=O)NC(c2ccccc2F)N3)C1 (stereo unspecified) | – | 16.4 µM (active) |
| CCOC(=O)c1cnc(-n2nc(C)cc2C)nc1Nc1cccc(C(C)=O)c1 | – | 8.2 µM (active) |
| O=C(O)c1ccccc1N=N/C(=N/Nc1cc(S(=O)(=O)O)ccc1O)c1ccccc1 | -21.2% (inactive) | – |
| COc1ccc(-c2cc(C(=O)NCc3ccco3)no2)cc1OC | -3.72% (inactive) | – |
| O=C(Nc1ccc(N2CCOCC2)c(Cl)c1)c1ccc(S(=O)(=O)N2CCOCC2)cc1 | – | 14.6 µM (active) |

Reference: PubChem BioAssay AID686978 (National Center for Advancing Translational Sciences (NCATS), 2013)
